About 7,900 targets were measured; listed, in parts, are those with a hit and a random draw of the rest. About 0.6% of all pairs of compound and target were hits.
Experiments:
Assay in all cases: log2 fold change, soluble protein after heating vs DMSO (PISA); higher = thermal stabilisation; K562 cells, 10 uM, 30 min; active = over 0.2 and 3.5 SD of the protein, either way, in both replicates (recomputed)
[1] = compound: C1=CC=C(C=C1)[C@H](COC2=CC3=C(C=C2)NC(=O)N3)NC(=O)C4=CC=CN(C4=O)CC5=CC(=C(C=C5)F)F
Summary of the method: (§1)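 Values are thermal stability changes relative to control samples and are taken from duplicates. They are stated as log2 fold changes. Before quantification by TMTpro 16plex LC-MS/MS with equalised channel sums, K562 cells at 2×10^6 cells/mL were treated with 10 μM compound for 30 min, heated in aliquots for 3 min across 48°C-58°C, pooled, extracted in PBS with 0.5% NP-40 at 4°C, and centrifuged at 21,000xg for 90 min to give the soluble supernatant.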

[2] = compound: CC1=C2C(=CC=C1)N=C(N(C2=O)C3=CC=CC=C3C)CN4C=NC5=C(N=CN=C54)N
Summary of the method: as §1

[3] = compound: Cc1sc2c(c1C)C(c1ccc(Cl)cc1)=N[C@@H](CC(=O)OC(C)(C)C)c1nnc(C)n1-2
Summary of the method: as §1

[4] = compound: CC1=C(SC2=C1C(=N[C@H](C3=NN=C(N32)C)CC(=O)N)C4=CC=C(C=C4)Cl)C
Summary of the method: as §1

[5] = compound: c1ccc([C@@H]2C[C@H]2NC2CCNCC2)cc1
Summary of the method: as §1

UniProt Q8WUD6, sequence (Q8WUD6 whole entry, looked up): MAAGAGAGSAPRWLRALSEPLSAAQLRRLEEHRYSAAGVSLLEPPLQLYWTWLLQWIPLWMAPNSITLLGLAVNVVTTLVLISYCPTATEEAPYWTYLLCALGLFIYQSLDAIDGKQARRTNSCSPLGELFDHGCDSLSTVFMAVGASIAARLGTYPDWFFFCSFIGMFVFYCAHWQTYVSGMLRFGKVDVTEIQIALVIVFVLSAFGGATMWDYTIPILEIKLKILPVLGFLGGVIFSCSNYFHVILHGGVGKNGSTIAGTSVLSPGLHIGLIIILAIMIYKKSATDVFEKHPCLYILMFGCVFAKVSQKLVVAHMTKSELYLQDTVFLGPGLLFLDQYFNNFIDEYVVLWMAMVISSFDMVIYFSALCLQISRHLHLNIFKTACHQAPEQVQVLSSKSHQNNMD
UniProt Q14061, sequence (Q14061 whole entry, looked up): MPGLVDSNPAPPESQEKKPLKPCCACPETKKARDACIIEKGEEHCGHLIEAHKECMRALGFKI
UniProt Q9BWU1, sequence (Q9BWU1 whole entry, looked up): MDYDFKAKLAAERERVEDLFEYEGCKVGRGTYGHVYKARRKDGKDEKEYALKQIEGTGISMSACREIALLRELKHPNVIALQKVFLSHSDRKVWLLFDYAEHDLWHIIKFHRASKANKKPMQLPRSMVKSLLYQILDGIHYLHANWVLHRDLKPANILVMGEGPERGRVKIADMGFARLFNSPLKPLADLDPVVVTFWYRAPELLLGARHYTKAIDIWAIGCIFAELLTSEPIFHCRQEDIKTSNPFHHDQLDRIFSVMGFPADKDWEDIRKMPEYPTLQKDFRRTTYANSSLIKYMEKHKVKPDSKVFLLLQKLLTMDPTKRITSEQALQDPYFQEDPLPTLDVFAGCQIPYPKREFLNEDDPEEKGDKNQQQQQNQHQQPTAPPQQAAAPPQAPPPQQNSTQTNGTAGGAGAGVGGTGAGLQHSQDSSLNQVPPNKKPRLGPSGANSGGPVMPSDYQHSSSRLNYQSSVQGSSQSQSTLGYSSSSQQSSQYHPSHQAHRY
UniProt Q13111, sequence (Q13111 whole entry, looked up): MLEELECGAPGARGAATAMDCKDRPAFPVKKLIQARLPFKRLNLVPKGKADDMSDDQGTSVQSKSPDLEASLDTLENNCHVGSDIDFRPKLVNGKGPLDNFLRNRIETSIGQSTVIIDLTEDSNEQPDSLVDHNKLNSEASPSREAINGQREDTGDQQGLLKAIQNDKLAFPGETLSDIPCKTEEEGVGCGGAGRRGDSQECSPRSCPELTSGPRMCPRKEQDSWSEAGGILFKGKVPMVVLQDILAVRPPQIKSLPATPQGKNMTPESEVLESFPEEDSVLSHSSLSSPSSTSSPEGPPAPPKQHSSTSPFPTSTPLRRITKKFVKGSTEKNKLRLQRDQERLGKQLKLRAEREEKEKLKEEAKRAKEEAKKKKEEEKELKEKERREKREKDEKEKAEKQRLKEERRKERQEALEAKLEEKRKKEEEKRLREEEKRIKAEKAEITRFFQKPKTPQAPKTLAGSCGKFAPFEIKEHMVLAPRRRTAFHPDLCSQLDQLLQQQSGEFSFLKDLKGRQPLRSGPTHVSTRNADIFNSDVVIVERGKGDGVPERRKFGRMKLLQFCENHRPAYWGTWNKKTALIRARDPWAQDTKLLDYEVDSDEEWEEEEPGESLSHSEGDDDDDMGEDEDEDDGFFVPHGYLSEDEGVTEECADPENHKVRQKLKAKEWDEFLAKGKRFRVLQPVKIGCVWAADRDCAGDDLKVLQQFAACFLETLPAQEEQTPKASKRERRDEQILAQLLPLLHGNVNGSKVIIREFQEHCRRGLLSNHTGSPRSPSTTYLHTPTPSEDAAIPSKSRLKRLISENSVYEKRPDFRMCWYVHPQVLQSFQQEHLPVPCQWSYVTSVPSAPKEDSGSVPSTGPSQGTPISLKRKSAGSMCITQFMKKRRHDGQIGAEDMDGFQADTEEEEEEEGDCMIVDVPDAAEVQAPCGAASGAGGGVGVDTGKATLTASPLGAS
UniProt Q9UIB8, sequence (Q9UIB8 whole entry, looked up): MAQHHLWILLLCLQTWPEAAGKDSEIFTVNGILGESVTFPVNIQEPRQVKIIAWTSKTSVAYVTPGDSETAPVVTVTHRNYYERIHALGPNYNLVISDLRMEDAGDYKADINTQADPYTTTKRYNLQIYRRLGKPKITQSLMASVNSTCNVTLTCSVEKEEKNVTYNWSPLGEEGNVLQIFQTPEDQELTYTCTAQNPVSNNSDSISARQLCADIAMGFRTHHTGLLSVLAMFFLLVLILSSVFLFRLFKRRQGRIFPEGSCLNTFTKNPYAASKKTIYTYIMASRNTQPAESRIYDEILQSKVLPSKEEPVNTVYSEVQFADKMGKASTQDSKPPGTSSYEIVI
UniProt Q6UUV9, sequence (Q6UUV9 whole entry, looked up): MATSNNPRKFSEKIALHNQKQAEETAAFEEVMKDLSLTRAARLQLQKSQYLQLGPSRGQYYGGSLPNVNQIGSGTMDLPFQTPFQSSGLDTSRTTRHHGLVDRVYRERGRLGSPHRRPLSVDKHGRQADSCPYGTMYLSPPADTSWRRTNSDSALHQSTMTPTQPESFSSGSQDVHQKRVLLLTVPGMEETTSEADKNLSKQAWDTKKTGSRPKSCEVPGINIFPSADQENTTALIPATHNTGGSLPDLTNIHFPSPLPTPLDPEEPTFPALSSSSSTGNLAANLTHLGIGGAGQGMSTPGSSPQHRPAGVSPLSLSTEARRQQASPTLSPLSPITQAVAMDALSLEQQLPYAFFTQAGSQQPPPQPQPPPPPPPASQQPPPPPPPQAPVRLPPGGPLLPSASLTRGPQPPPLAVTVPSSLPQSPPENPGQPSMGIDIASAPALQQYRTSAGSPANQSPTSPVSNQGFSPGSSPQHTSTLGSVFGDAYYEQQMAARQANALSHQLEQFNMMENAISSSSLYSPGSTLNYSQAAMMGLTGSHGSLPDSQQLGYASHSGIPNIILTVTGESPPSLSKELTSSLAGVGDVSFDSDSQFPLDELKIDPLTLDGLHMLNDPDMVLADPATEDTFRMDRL
UniProt Q9Y2V0, sequence (Q9Y2V0 whole entry, looked up): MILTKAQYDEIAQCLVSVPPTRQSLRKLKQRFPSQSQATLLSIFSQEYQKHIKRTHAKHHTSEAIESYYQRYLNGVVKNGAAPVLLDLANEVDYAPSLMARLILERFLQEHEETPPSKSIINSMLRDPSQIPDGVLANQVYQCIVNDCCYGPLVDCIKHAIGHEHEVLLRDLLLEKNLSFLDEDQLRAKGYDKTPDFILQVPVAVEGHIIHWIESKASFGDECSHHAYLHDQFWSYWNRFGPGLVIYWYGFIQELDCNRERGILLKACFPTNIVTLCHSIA
UniProt Q7Z4R8, sequence (Q7Z4R8 whole entry, looked up): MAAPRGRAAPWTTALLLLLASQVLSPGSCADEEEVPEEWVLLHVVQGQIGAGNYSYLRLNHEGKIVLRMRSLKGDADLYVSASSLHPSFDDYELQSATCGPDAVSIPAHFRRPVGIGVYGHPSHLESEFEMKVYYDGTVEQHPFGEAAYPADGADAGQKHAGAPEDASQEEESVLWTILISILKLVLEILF
UniProt P15954, sequence (P15954 whole entry, looked up): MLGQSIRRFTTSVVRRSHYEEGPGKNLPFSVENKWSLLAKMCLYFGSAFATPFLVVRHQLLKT
UniProt Q13901, sequence (Q13901 whole entry, looked up): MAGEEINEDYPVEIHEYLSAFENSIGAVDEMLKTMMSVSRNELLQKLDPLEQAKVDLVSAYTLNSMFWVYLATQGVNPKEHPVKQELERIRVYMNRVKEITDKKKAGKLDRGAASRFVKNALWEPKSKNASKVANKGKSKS
UniProt O60583, sequence (O60583 whole entry, looked up): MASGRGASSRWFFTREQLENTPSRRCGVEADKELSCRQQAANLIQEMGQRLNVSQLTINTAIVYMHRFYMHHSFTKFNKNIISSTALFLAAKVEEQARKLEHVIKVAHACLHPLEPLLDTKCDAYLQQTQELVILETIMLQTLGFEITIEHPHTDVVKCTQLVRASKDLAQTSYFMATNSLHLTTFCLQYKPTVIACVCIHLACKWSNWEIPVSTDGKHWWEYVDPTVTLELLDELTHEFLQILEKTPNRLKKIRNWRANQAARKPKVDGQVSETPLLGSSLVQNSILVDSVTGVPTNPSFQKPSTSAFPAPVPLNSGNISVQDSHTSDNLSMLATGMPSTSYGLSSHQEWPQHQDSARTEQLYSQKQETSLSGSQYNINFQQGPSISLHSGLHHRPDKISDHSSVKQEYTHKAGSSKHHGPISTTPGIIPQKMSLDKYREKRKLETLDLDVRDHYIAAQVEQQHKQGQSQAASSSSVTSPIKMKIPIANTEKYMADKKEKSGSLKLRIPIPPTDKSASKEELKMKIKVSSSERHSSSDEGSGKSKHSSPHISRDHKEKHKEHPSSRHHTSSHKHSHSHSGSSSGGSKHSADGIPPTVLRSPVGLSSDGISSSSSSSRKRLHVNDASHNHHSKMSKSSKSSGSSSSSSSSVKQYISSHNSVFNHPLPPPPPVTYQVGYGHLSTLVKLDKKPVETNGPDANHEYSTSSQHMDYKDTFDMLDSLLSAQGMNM

Target | log2 fold change [1] | log2 fold change [2] | log2 fold change [3] | log2 fold change [4] | log2 fold change [5]
CRTC1 isoform 2 (UniProt Q6UUV9) | -0.036 (inactive) | 0.018 (inactive) | 0.046 (inactive) | – | –
CA1 (UniProt E5RIF9) | -0.021 (inactive) | 0.187 (inactive) | 0.143 (inactive) | – | –
CCNT2 (UniProt O60583) | – | – | 0.061 (inactive) | – | –
C1D (UniProt Q13901) | -0.019 (inactive) | 0.028 (inactive) | 0.074 (inactive) | – | –
CHAF1A (UniProt Q13111) | 0.045 (inactive) | – | – | -0.026 (inactive) | -0.045 (inactive)
CD84 (UniProt Q9UIB8) | – | – | -0.079 (inactive) | 0.167 (inactive) | 0.086 (inactive)
CHPT1 (UniProt Q8WUD6) | – | – | -0.198 (inactive) | 0.003 (inactive) | 0.11 (inactive)
CDK19 (UniProt Q9BWU1) | – | 0.05 (inactive) | 0.021 (inactive) | 0.035 (inactive) | 0.019 (inactive)
C15orf41 (UniProt Q9Y2V0) | – | 0.014 (inactive) | -0.011 (inactive) | 0.081 (inactive) | 0.149 (inactive)
COMMD3-BMI1 (UniProt R4GMX3) | – | – | 0.002 (inactive) | -0.114 (inactive) | 0.154 (inactive)
C6orf120 (UniProt Q7Z4R8) | -0.018 (inactive) | 0.37 (active) | -0.038 (inactive) | – | –
COX17 (UniProt Q14061) | – | 0.022 (inactive) | -0.073 (inactive) | 0.12 (inactive) | -0.085 (inactive)
COX7C (UniProt P15954) | -0.023 (inactive) | -0.073 (inactive) | -0.079 (inactive) | – | –

— the supplement of paper PMC10849652
